This is an account of results in ChEMBL document CHEMBL3988442, “University of Dundee, Small-Polar-MMV Screening Library” (2021).

For some of these results: Entries with a potency or affinity are not part of this list.

Common to all, as to design: scale not given: direction of the effect not stated beside the values
Assay [1] concerns the target Protein translocase subunit SecA (Escherichia coli (strain K12)) (UniProt P10408). Description: Assay to Identify E. coli SecA ATPase Inhibitors. Particulars: 30 µM. It counts as functional.
In assay [2] the target is T1, Ubiquitin-activating enzyme e1, putative (Leishmania donovani (strain BPK282A1)) (UniProt E9BSI1).
T1 sequence (whole entry): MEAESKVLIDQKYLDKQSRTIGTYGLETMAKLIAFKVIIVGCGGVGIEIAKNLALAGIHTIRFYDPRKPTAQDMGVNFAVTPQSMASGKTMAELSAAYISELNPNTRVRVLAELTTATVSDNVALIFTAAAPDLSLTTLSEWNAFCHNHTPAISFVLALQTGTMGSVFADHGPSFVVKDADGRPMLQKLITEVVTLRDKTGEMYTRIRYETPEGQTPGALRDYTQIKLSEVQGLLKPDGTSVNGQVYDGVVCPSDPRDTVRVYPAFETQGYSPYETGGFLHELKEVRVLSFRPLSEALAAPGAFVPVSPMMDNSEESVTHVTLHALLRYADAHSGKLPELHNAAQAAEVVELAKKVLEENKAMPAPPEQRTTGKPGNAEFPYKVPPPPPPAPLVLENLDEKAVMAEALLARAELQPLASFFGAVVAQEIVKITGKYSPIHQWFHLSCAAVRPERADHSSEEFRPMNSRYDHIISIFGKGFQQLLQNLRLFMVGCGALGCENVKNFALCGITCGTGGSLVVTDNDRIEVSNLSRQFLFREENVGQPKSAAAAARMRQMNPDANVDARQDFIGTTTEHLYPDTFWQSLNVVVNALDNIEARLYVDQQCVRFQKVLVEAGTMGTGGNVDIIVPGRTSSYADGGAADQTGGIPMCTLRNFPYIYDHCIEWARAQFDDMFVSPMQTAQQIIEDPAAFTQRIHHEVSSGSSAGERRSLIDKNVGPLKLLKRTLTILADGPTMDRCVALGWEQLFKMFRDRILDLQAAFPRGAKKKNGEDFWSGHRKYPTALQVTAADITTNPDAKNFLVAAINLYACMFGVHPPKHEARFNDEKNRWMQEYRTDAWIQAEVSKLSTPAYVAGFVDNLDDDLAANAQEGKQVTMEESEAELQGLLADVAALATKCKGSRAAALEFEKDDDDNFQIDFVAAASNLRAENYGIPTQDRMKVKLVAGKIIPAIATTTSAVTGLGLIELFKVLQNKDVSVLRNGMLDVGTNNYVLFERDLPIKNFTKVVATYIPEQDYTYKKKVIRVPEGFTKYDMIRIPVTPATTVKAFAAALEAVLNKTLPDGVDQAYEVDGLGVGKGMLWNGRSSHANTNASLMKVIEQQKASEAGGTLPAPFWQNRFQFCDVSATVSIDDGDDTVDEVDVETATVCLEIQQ
As to the kind of experiment: Leishmania donovani Ubiquitin Activating Enzyme (LdE1). It counts as functional. Particulars: 30 µM.

Assay [3] deals with AMP-activated protein kinase, AMPK (Homo sapiens) (UniProt P54646+O43741+P54619+Q9UGJ0+Q9Y478+Q13131+Q9UGI9). As to the kind of experiment: AMP-dependent Kinase enzyme assay. An in vitro enzyme assay that detects ADP turnover that is directly proportional to AMPK activity. This uses naive AMPK that is activated during the assay with MK-8722. The class given is functional. Particulars: 30 µM.

Assay [4] addresses Sialic acid-binding Ig-like lectin 9 (Homo sapiens) (UniProt Q9Y336). As to the kind of experiment: Hs-Siglec9 ALPHAscreen SOP 20170721. Particulars: 10 µM.
Assay [5] relates to Trypanosoma cruzi. As to the kind of experiment: Trypanosoma cruzi phosphomannomutase and mannose-1-phosphate guanylyltransferase assay. Particulars: 10 µM. It counts as functional.
In assay [6] the target is T2, Arginase-2, mitochondrial (Homo sapiens) (UniProt P78540).
T2 sequence (whole entry): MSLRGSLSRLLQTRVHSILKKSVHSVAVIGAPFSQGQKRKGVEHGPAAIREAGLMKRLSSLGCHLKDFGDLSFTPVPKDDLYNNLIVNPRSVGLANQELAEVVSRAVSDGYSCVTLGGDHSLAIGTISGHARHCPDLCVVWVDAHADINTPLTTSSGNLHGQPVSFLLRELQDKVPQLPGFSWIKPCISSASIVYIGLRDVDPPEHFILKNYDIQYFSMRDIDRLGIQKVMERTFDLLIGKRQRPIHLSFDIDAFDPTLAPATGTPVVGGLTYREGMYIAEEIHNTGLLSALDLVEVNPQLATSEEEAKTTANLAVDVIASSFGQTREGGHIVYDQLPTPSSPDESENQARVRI
As to the kind of experiment: in vitro enzyme assay to detect the production of urea directly proportional to the activity of Arginase II. Note: in the data most compounds retested in dose-response had high values. Particulars: 33.3 µM. The class given is functional.

Assay [7] addresses T3, Proteasome subunit beta (Trypanosoma cruzi) (UniProt O96673).
T3 sequence (whole entry): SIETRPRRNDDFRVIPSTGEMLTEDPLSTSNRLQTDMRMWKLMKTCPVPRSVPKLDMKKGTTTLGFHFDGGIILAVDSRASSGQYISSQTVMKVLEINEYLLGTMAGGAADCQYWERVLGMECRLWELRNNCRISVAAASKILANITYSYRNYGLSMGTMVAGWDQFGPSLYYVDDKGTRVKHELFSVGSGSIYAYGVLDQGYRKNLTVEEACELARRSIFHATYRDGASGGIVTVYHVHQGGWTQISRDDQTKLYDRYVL
Description: Trypanosoma cruzi proteasome chymotrypsin-like activity (TcProtChymo) assay. Note: in the data most compounds retested in dose-response had high values. Particulars: 9.37 µM. The class given is functional.

The species named for assay [8] is Homo sapiens. As to the kind of experiment: To identify inhibition of the IFN signalling (Jak-Stat) pathway via expression of an eGFP reporter gene under the control of an IFN-stimulated response element (ISRE) containing MxA promoter. The class given is functional. Particulars: 30 µM.
Assay [9] deals with T4, Tyrosyl-tRNA synthetase, putative (Trypanosoma cruzi (strain CL Brener)) (UniProt Q4DSP6).
T4 sequence (whole entry): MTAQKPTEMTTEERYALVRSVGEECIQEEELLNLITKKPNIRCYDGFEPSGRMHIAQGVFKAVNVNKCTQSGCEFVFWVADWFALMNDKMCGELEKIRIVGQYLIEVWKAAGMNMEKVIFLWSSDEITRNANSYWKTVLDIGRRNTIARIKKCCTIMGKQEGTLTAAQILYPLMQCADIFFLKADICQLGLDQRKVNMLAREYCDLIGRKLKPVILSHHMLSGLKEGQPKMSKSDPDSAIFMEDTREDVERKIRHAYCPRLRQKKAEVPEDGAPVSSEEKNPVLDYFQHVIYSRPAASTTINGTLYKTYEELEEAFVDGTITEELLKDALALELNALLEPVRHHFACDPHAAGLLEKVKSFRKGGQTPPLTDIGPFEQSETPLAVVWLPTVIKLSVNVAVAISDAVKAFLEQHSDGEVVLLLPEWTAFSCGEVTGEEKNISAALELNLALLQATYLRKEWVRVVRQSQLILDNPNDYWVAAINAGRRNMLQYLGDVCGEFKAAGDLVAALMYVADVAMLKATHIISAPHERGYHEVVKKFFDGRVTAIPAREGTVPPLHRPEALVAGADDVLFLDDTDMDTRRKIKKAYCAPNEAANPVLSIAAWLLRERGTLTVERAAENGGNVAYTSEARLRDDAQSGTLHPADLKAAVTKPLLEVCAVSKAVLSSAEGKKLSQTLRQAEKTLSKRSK
Description: Trypanosoma cruzi tyrosyl tRNA synthetase (TcYRS) _High Tyrosine SOP. Note: in the data most compounds retested in dose-response had high values. The class given is functional. Particulars: 30 µM.

Assay [10] concerns the target T4, Tyrosyl-tRNA synthetase, putative (Trypanosoma cruzi (strain CL Brener)). Description: Trypanosoma cruzi tyrosyl tRNA synthetase (TcYRS) SOP. It counts as functional. Particulars: 30 µM.
Assay [11] has as its target Chromo domain-containing protein 1 (Saccharomyces cerevisiae (strain ATCC 204508 / S288c) (Baker's yeast)) (UniProt P32657). As to the kind of experiment: ScCHD-1 Enzyme Inhibition Assay. Note: in the data most compounds retested in dose-response had high values. The class given is functional. Particulars: 30 µM.

Chain of Protein translocase subunit SecA (Escherichia coli (strain K12)) (P10408 whole entry): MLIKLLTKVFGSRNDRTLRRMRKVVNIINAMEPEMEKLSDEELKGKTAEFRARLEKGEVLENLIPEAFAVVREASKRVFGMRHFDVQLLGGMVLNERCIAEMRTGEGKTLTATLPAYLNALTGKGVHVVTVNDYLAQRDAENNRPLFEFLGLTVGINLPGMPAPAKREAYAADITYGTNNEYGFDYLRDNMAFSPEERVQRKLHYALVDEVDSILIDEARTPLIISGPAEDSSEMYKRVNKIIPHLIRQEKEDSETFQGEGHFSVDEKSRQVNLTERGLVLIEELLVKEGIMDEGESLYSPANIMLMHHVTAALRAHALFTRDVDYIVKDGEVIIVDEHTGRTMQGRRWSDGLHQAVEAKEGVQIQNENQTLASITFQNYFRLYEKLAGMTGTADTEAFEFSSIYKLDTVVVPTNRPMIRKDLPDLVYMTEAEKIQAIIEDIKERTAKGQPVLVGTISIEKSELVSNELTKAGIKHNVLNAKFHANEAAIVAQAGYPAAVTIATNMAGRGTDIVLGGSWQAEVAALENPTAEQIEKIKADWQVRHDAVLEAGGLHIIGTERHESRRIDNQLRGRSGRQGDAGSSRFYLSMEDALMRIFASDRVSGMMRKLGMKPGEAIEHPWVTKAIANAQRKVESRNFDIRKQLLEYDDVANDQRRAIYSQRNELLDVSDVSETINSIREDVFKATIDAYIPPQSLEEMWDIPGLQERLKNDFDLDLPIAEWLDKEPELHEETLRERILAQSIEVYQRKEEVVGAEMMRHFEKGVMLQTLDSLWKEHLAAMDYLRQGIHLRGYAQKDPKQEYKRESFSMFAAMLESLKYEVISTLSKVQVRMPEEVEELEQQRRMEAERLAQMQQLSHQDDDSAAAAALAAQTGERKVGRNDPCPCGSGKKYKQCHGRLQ
Chain of Chromo domain-containing protein 1 (Saccharomyces cerevisiae (strain ATCC 204508 / S288c) (Baker's yeast)) (P32657 whole entry, the tested form may be a part): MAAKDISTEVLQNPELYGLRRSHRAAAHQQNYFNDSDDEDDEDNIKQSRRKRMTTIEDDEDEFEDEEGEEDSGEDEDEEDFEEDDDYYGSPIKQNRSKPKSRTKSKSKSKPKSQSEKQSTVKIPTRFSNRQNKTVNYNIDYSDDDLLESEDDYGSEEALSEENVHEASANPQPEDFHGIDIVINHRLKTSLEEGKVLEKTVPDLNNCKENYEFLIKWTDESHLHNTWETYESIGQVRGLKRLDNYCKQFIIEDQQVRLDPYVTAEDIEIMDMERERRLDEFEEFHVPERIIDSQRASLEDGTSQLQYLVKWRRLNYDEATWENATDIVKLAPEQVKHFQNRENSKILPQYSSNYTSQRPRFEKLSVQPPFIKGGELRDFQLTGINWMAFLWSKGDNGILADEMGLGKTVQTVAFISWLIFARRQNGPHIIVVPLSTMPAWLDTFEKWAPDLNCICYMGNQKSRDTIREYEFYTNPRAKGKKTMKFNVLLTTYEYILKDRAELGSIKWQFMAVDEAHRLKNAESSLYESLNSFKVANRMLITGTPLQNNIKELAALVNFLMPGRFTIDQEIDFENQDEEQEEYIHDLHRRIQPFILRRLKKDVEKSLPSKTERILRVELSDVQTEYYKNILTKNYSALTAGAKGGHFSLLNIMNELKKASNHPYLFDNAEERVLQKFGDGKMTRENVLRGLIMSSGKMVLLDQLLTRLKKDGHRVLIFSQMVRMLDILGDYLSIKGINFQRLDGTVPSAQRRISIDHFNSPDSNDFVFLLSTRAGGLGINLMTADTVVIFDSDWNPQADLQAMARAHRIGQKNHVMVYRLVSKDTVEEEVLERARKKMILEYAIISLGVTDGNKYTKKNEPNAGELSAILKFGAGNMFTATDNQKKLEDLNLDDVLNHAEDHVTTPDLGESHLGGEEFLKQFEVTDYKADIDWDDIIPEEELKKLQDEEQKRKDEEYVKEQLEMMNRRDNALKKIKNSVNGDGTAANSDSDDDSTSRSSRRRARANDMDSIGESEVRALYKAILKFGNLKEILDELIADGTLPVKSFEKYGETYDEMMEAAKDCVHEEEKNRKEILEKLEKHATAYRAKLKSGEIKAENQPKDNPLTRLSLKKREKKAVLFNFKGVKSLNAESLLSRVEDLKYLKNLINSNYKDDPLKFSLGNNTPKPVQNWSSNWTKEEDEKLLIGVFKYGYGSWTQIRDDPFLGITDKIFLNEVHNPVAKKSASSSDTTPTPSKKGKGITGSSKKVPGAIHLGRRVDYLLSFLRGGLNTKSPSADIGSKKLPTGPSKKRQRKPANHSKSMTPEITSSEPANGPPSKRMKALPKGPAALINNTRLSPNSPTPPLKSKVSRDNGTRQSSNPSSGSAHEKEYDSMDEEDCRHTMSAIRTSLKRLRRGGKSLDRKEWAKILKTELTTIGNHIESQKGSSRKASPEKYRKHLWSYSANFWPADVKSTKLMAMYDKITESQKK
Chain of Sialic acid-binding Ig-like lectin 9 (Homo sapiens) (Q9Y336 whole entry): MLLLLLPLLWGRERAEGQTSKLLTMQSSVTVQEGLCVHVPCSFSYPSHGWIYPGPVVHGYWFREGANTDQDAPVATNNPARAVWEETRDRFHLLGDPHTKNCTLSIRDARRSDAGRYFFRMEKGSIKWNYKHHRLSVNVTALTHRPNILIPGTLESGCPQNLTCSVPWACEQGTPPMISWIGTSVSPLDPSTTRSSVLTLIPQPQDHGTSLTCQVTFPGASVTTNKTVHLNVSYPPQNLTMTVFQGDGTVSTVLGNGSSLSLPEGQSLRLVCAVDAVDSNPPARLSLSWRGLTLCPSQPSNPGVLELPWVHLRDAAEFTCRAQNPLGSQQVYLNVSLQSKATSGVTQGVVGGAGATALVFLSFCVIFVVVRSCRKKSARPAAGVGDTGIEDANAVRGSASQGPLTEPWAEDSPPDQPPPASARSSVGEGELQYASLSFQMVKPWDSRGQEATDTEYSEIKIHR

Regarding `CN(Cc1ccsc1)C(=O)CN1CCCC1Cn1cccn1` (stereo not drawn), the Percent Effect in [1] was -3.48%; in [2] it was -18.2%; in [3] it was 2.08%; in assay [4], -4.38%; in [5], 5%; in [6], -1.05%. Further, the Percent Effect was 3.8% in assay [7]; -6.97% in assay [8]; 11.4% in assay [9]; 7.06% in assay [10]; 4.97% in [11].

In the case of `Cn1cc(CN2CCN(Cc3nccn3C)CC2)cn1`, the Percent Effect in assay [1] was 1.49%; in assay [2], 10.8%; in [3], 7.76%; in assay [4], -5.51%; in assay [5], -8.31%; in [6], -1.24%. For the same molecule, the Percent Effect in assay [7] is 7.12%; in assay [8] it was 43.3%; in assay [9], 0%; in assay [10] it was 1.24%; in assay [11], -4.77%.

For `O=C(Cn1ccc2ccc(Br)cc21)NC[C@@H]1CCCN2CCCC[C@H]12`, the Percent Effect in assay [1] was -9.26%; in [2], -4%; in [3], 0.939%; in [4] it was -2.99%; in assay [5], -5.5%; in assay [6] it was -12.8%. Moreover, the Percent Effect in assay [7] is 2.03%; in [8] it was 7.57%; in assay [9], 0%; in assay [10], -56.4%; in [11], -8.03%.

Regarding `O[C@H]1[C@H](n2cc(-c3ccccc3)nn2)c2ccccc2C12CCNCC2`, the Percent Effect in [1] was -1.97%; in assay [2] it was 6.94%; in assay [3] it was -7.62%; in [4], 0.48%; in assay [5], 1.65%; in assay [6] it was -1.77%. In addition, the Percent Effect in assay [7] was 10.2%; in [8], 12.5%; in [9] it was 5.26%; in assay [10] it was 15.4%; in [11], -2.48%.

With `CCCn1nc2c(cc1=O)CN(CCCN1CCCC1=O)CC2`, the Percent Effect in assay [1] was -3.62%; in [2], -2.7%; in assay [3], -101%; in assay [4], 1.97%; in assay [5], -2.55%; in [6] it was -1.6%. Further, the Percent Effect was 29.6% in assay [7]; 17.5% in [8]; 4.43% in [9]; -1.24% in assay [10]; -3.69% in [11].

As for `Cc1cnn(C2CCCN(C(=O)Cc3cn4ccccc4n3)C2)c1` (stereo not drawn), the Percent Effect was -5.24% in [1]; 19% in assay [2]; -2.41% in assay [3]; -0.453% in [4]; -0.103% in [5]; -1.5% in assay [6]. Moreover, the Percent Effect in assay [7] is 11.8%; in [8], 4.05%; in [9], 1.04%; in assay [10] it was 17.7%; in assay [11], -26.5%.

`CCc1csc(C2CCCN(C(=O)c3ccnc(N(C)C)c3)C2)n1` (stereo not drawn): the Percent Effect in assay [1] is -1.95%; in assay [2], 13.2%; in assay [3], 0.891%; in assay [4], -9.58%; in assay [5] it was 4.58%; in assay [6] it was -3.55%. The Percent Effect in assay [7] was 7.77%; in [8], 41.7%; in assay [9] it was 4.25%; in assay [10], 13%; in assay [11] it was -4.33%.

As for `CC(C)(C)c1nnc(CN2CCN(CC(O)c3ccccc3)CC2)o1` (stereo not drawn), the Percent Effect in assay [1] is -4.73%; in [2] it was 10.1%; in [3], -1.08%; in assay [4] it was 7.24%; in assay [5] it was 2.55%; in assay [6], 0%. In addition, the Percent Effect in assay [7] was -6.31%; in [8], 10.4%; in [9], 5.42%; in assay [10] it was 16.5%; in assay [11], -5.94%.
